From PubChem BioAssay (NCI)
This is part of a sample that, as a whole, favours compounds with a hit. Of some 83,000 tested, about 20% had one in any assay.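 48-hour exposure, single concentration, 96-well plates; percent growth endpoint where 0 means no net growth. Active: below 10.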 A number with no mark means an inactive call. Activity calls are given as the source filed them.

Assays:
Experiment in all cases: NCI-60 one-dose screen, 48 h (100 = growth as untreated, 0 = no growth, -100 = all killed)
Settings in all cases: 10 µM unless noted
[1] = test system: RPMI-8226 leukemia
[2] = test system: OVCAR-8 ovarian
[3] = test system: OVCAR-5 ovarian
[4] = test system: SK-OV-3 ovarian
[5] = test system: IGROV1 ovarian
[6] = test system: OVCAR-3 ovarian
[7] = test system: HS 578T breast
[8] = test system: NCI/ADR-RES ovarian
[9] = test system: T-47D breast

Row | SMILES | growth [1] | growth [2] | growth [3] | growth [4] | growth [5] | growth [6] | growth [7] | growth [8] | growth [9]
1 | CC1CCCCN1CCCNC(=O)c1ccc2c(c1)sc1nc(-c3ccc(F)cc3)cn12 (stereo unspecified) | 86% | 105% | 100% | 99.7% | 93.8% | 105% | 98.5% | 87.6% | 93.4%
2 | Cc1cc(Nc2ccc(OCc3ccccc3)cc2)nc2cc(O)ccc12 | 6.65% (active) | 57.1% | 84.3% | 86.9% | 60.5% | 41.3% | 106% | 75.7% | 69.8%
3 | COC(=O)c1cc2c(n1Cc1ccccc1)-c1oncc1CCC2 | 49.8% | 76.7% | 87.8% | 93.7% |  | 65.2% | 78.2% | 40.3% | 74.9%
4 | COc1cc2c(cc1OC)C(=O)C(CC1CCN(C(=O)Nc3ccc(C)cc3)CC1)C2 (stereo unspecified) | 111% | 106% | 86.9% | 98.5% | 96.1% | 100% | 82.1% | 99.6% | 89.1%
5 | O=C(Nc1ccc(Br)cc1F)c1cc(F)ccc1O | -28.9% (active) | 8.95% (active) | 25.3% | 1.4% (active) | 19.2% | 9.86% (active) | 1.14% (active) | 9.89% (active) | -3.86% (active)
6 | COc1ccc(-c2nsc3c2NC(=O)CC3c2ccsc2)cc1 (stereo unspecified) | 21.5% | 30.7% | 33% | -4.77% (active) | 15.7% | -39.3% (active) | 32.5% | 22.2% | 62.7%
7 | CCN1CCN(c2cc(C)c3cc(NC(=O)c4ccc(OC)c(OC)c4)ccc3n2)CC1 | 16.7% | 58.9% | 88.7% | 39.8% | 36.6% | 12.5% | 32.6% | 28.1% | 58.4%
8 | O=C(Nc1ccsc1C(=O)NC1CCCCC1)c1ccc(F)cc1 | 70% | 102% | 98.3% | 101% | 90.7% | 111% | 105% | 96.5% | 102%
9 | CCN(CC)c1cc(C)c2cc(NC(=O)c3cccc(OC)c3)ccc2n1 | 7.5% (active) | 74.8% | 98.3% | 104% | 98.4% | 74.8% | 58.3% | 80.5% | 70.8%
10 | CCn1c(Cc2ccccc2Nc2c(Cl)cccc2Cl)nnc1SCC(=O)NN1C(=O)/C(=C/c2cccc(OC)c2OC)SC1=S | 94.3% | 99% | 99.2% | 107% |  | 108% | 94.7% | 104% | 86%
11 | CCOC(=O)c1cc2c(n1Cc1ccccc1OC)-c1oncc1CCC2 | 14.9% | 35.4% | 69.5% | 24.2% |  | 8.96% (active) | 10.9% | 15% | 38.6%
12 | COc1ccc(CCN2CCC(CN(C)Cc3cnn(-c4ccccc4)c3)CC2)cc1 | 15.6% | 15.3% | 57.4% | 39.2% | 28.9% | 37.4% | 67.1% | 12% | 36.4%
13 | Cc1sc2ncnc(Sc3nc4ccccc4[nH]3)c2c1C | -27.1% (active) | -66.1% (active) | -58.6% (active) | -23.1% (active) | -76.5% (active) | -86.1% (active) | -27.5% (active) | 20.1% | -55.4% (active)
14 | COc1ccccc1C(=O)/C=C/c1ccccc1 | -2.98% (active) | 78.1% | 101% | 90.3% | 85.7% |  |  | 76.4% | 81.4%
15 | c1ccc(-c2ccc(-c3nc4ccccc4[nH]3)cc2)cc1 | 51.2% | 89.4% | 106% | 89.3% | 75.1% | 86.2% | 94.5% | 86.7% | 86.6%
16 | C=C(C)CCC(C)N1CCC(N2CCC(C(=O)NCCc3ccccc3)CC2)CC1 (stereo unspecified) | 4.75% (active) | 75.6% | 92.2% | 52.9% | 69.5% | -15.2% (active) | 56.6% | 59.9% | 60.9%
17 | COc1cc([C@@H]2NC(=O)NC(C)=C2C(=O)Nc2nc(-c3ccc(Cl)cc3)cs2)ccc1O | 111% | 102% | 100% | 87.8% | 96.6% | 111% | 101% | 97.2% | 77.1%
18 | O=c1c2cc(F)cc(Cl)c2sc2c(Cl)nc3ccccc3c12 | 115% | 102% | 95.5% | 95% | 74.8% | 108% | 88.4% | 98.3% | 91.8%
19 | COc1cc(-c2c3c(c(Br)n2Cc2ccccc2)-c2nc(N)sc2CC3)cc(OC)c1OC | 71.9% | 89.2% | 107% | 107% | 110% | 95.6% | 80% | 87.4% | 63.8%
20 | O=C(Nc1ccccc1O)c1ccc(Oc2cccc(C(=O)Nc3ccccc3O)c2)cc1 | 8.97% (active) | 16.7% | 50.7% | 26.6% | 18.6% | 27.3% | 40.6% | 5.02% (active) | 26.1%
21 | COc1ccc(C(=O)Nc2ccc3nc(N4CCCCC4)cc(C)c3c2)cc1OC | 61.8% | 94.1% | 89.1% | 114% |  | 59.1% | 77.9% | 98.3% | 94.8%
22 | O=C(Nc1ccc(I)cc1F)c1cc(Cl)ccc1O | -29.3% (active) | 10.1% | 26.1% | 4.21% (active) | 16.2% | 4.4% (active) | 5.53% (active) | 9.54% (active) | -4.67% (active)
23 | Cc1ccc(CN2CCC(C(=O)Nc3ccc(-c4cc5ccccc5[nH]4)cc3)CC2)o1 | 20.5% | 53.3% | 98.1% | 107% | 61% | 49.4% | 67% | 44.3% | 92.1%
24 | CCn1c(SCC(=O)Nc2cc(C(F)(F)F)ccc2Cl)nc2ccccc2c1=O | 14.2% | 60.9% | 78.3% | 76.5% | 34.2% | 52.4% | 43.8% | 47.3% | 50.6%
25 | N#C/C(=C1\SC(=O)CN1c1ccccc1)c1nc2ccccc2s1 | 83.7% | 94.9% | 103% | 99.1% |  | 87% | 94.3% | 89.2% | 73.6%
26 | COc1cccc(C(=O)Cn2cc(/C=C(\C#N)S(=O)(=O)c3ccccc3)c3ccccc32)c1 | 72.2% | 89.3% | 47.9% | 85% |  | 103% | 106% | 90.6% | 91.6%
27 | Nc1ccc(-n2c(=O)oc3ccc(Cl)cc3c2=O)c(Cl)c1 | -27.3% (active) | -1.7% (active) | 25.6% | 5.68% (active) | 11.7% | 5.11% (active) | -4.07% (active) | -1.91% (active) | -8.23% (active)
28 | CCc1ccc(CNCC(O)c2ccccc2)cc1 (stereo unspecified) | 34.3% | 72.2% | 76.1% | 90.6% |  | 71.4% | 93.3% | 65.7% | 72%
29 | FC(F)(F)c1cccc(Nc2nc(-c3ccccc3)nc3ncccc23)c1 | -39.8% (active) | 89.4% | 107% | 90.2% | 98.8% | 32.2% | -49.5% (active) | 86.3% | 82.9%
30 | c1ccc2cc3c(Nc4ccc(N5CCOCC5)cc4)ccnc3cc2c1 | 60.1% | 94.3% | 97% | 107% | 89.5% | 96% | 103% | 91.1% | 95.5%
